{
  "source": "the supplement of paper PMC10849652",
  "note": "About 7,900 targets were measured; listed, in parts, are those with a hit and a random draw of the rest. About 0.6% of all pairs of compound and target were hits.",
  "data": [
    {"compound": "C1=CC=C(C=C1)[C@H](COC2=CC3=C(C=C2)NC(=O)N3)NC(=O)C4=CC=CN(C4=O)CC5=CC(=C(C=C5)F)F", "test": "log2 fold change, soluble protein after heating vs DMSO (PISA); higher = thermal stabilisation; K562 cells, 10 uM, 30 min; active = over 0.2 and 3.5 SD of the protein, either way, in both replicates (recomputed)", "how_it_was_run": "(§1)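 K562 cells (2×10^6 cells/mL) were treated with 10 μM compound for 30 min, and aliquots were heated for 3 min over 48°C-58°C. Pooled aliquots were extracted in PBS with 0.5% NP-40 at 4°C, and the supernatant after 21,000xg for 90 min was measured by TMTpro 16plex LC-MS/MS with channel sums equalised. Reported thermal stability, relative to control samples and from duplicates, is a log2 fold change.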", "values": [
      {"target": "AZI2 (UniProt Q9H6S1)", "log2 fold change": "0.034 (inactive)"},
      {"target": "ASB6 (UniProt Q9NWX5)", "log2 fold change": "-0.065 (inactive)"},
      {"target": "ALDH2 isoform 2 (UniProt P05091)", "log2 fold change": "-0.092 (inactive)"},
      {"target": "ADD1 isoform 4 (UniProt P35611)", "log2 fold change": "-0.03 (inactive)"},
      {"target": "AGAP3 isoform 4 (UniProt Q96P47)", "log2 fold change": "-0.08 (inactive)"},
      {"target": "AASDH (UniProt Q4L235)", "sequence (Q4L235 whole entry, looked up)": "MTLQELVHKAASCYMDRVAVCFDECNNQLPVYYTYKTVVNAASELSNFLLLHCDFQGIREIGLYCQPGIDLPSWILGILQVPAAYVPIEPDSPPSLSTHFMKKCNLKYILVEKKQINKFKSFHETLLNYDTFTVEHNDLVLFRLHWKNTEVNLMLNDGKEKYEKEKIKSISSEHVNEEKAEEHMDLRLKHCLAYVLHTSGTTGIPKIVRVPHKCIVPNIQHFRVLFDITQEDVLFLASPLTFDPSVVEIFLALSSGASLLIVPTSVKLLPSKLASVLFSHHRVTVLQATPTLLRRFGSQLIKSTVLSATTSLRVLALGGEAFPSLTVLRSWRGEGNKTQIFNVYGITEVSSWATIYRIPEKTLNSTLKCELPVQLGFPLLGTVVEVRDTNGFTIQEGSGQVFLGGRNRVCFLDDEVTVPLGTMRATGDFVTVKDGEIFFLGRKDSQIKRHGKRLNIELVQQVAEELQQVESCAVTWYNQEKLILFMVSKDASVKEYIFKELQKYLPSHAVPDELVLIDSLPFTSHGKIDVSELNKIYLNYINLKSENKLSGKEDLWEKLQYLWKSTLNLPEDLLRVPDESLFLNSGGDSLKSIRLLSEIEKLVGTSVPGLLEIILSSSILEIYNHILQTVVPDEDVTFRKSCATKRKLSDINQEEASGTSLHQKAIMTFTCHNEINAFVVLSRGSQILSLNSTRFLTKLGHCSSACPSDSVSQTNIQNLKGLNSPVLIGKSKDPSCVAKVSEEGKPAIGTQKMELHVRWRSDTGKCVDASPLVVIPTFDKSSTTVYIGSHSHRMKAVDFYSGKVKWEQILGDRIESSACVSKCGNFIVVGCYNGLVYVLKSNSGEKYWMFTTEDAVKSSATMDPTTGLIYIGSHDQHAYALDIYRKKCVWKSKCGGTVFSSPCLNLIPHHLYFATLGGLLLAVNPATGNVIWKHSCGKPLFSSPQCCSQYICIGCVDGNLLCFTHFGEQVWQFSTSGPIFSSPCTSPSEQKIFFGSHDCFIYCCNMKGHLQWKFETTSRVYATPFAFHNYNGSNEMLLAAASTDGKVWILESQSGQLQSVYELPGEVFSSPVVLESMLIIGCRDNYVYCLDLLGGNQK", "log2 fold change": "0.047 (inactive)"},
      {"target": "AIF1 (UniProt P55008)", "sequence (P55008 whole entry, looked up)": "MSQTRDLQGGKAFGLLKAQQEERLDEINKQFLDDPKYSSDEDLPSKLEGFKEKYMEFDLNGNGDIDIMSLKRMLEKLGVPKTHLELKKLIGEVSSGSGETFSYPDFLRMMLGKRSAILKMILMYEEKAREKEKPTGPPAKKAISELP", "log2 fold change": "-0.114 (inactive)"},
      {"target": "ANGEL1 (UniProt Q9UNK9)", "log2 fold change": "-0.256 (inactive)"},
      {"target": "AARSD1 (UniProt Q9BTE6)", "log2 fold change": "-0.081 (inactive)"},
      {"target": "AUP1 (UniProt Q9Y679)", "sequence (Q9Y679 whole entry, looked up)": "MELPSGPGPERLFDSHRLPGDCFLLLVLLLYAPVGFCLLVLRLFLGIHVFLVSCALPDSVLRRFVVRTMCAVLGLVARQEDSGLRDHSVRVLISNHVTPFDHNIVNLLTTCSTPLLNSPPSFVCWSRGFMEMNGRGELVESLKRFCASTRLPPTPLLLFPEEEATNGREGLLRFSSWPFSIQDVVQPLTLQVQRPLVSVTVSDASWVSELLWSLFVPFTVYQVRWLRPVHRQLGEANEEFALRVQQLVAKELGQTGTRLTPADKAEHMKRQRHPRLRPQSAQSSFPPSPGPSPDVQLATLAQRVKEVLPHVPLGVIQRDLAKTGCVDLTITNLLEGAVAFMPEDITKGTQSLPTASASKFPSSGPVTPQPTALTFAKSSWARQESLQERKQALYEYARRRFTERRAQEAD", "log2 fold change": "-0.044 (inactive)"},
      {"target": "BCCIP isoform 2 (UniProt Q9P287)", "sequence (Q9P287 whole entry, looked up)": "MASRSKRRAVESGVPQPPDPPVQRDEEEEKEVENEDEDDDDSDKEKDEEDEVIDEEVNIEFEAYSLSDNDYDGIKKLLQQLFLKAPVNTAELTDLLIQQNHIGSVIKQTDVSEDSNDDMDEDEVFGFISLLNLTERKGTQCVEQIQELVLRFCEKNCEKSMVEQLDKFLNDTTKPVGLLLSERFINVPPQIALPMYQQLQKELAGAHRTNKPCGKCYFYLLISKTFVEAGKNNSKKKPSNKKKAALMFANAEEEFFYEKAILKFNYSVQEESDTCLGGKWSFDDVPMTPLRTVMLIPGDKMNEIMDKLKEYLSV", "log2 fold change": "-0.031 (inactive)"},
      {"target": "BDH2 (UniProt Q9BUT1)", "sequence (Q9BUT1 whole entry, looked up)": "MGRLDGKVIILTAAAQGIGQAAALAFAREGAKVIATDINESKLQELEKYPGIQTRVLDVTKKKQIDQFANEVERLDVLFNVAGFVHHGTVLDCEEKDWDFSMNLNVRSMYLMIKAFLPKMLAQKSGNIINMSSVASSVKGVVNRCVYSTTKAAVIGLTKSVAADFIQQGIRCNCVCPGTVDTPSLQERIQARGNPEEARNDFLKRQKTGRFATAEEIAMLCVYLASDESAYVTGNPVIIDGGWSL", "log2 fold change": "-0.033 (inactive)"},
      {"target": "ACSL6 isoform 1 (UniProt Q9UKU0)", "log2 fold change": "0.012 (inactive)"},
      {"target": "APOBEC3G (UniProt Q9HC16)", "log2 fold change": "0.089 (inactive)"},
      {"target": "BAD (UniProt Q92934)", "sequence (Q92934 whole entry, looked up)": "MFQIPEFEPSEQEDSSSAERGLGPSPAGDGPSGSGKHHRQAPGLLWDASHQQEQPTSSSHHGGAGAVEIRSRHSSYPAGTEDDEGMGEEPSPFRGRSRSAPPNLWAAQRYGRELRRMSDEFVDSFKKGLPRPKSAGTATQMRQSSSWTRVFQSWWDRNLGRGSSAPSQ", "log2 fold change": "-0.001 (inactive)"},
      {"target": "ATP5IF1 (UniProt Q9UII2)", "sequence (Q9UII2 whole entry, looked up)": "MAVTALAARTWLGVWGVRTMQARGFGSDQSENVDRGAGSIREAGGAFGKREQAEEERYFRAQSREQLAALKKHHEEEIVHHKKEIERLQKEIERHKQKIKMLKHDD", "log2 fold change": "0.016 (inactive)"},
      {"target": "ADPRH (UniProt P54922)", "log2 fold change": "-0.035 (inactive)"},
      {"target": "ALDH1B1 (UniProt P30837)", "log2 fold change": "0.037 (inactive)"},
      {"target": "ATG9A (UniProt Q7Z3C6)", "log2 fold change": "0.018 (inactive)"},
      {"target": "AMD1 (UniProt P17707)", "log2 fold change": "-0.021 (inactive)"},
      {"target": "ACTBL2 (UniProt Q562R1)", "log2 fold change": "-0.444 (inactive)"},
      {"target": "ARMC8 isoform 6 (UniProt Q8IUR7)", "log2 fold change": "0.053 (inactive)"},
      {"target": "AFDN isoform 1 (UniProt P55196)", "log2 fold change": "0.038 (inactive)"},
      {"target": "ABCA4 (UniProt P78363)", "sequence (P78363 whole entry, looked up)": "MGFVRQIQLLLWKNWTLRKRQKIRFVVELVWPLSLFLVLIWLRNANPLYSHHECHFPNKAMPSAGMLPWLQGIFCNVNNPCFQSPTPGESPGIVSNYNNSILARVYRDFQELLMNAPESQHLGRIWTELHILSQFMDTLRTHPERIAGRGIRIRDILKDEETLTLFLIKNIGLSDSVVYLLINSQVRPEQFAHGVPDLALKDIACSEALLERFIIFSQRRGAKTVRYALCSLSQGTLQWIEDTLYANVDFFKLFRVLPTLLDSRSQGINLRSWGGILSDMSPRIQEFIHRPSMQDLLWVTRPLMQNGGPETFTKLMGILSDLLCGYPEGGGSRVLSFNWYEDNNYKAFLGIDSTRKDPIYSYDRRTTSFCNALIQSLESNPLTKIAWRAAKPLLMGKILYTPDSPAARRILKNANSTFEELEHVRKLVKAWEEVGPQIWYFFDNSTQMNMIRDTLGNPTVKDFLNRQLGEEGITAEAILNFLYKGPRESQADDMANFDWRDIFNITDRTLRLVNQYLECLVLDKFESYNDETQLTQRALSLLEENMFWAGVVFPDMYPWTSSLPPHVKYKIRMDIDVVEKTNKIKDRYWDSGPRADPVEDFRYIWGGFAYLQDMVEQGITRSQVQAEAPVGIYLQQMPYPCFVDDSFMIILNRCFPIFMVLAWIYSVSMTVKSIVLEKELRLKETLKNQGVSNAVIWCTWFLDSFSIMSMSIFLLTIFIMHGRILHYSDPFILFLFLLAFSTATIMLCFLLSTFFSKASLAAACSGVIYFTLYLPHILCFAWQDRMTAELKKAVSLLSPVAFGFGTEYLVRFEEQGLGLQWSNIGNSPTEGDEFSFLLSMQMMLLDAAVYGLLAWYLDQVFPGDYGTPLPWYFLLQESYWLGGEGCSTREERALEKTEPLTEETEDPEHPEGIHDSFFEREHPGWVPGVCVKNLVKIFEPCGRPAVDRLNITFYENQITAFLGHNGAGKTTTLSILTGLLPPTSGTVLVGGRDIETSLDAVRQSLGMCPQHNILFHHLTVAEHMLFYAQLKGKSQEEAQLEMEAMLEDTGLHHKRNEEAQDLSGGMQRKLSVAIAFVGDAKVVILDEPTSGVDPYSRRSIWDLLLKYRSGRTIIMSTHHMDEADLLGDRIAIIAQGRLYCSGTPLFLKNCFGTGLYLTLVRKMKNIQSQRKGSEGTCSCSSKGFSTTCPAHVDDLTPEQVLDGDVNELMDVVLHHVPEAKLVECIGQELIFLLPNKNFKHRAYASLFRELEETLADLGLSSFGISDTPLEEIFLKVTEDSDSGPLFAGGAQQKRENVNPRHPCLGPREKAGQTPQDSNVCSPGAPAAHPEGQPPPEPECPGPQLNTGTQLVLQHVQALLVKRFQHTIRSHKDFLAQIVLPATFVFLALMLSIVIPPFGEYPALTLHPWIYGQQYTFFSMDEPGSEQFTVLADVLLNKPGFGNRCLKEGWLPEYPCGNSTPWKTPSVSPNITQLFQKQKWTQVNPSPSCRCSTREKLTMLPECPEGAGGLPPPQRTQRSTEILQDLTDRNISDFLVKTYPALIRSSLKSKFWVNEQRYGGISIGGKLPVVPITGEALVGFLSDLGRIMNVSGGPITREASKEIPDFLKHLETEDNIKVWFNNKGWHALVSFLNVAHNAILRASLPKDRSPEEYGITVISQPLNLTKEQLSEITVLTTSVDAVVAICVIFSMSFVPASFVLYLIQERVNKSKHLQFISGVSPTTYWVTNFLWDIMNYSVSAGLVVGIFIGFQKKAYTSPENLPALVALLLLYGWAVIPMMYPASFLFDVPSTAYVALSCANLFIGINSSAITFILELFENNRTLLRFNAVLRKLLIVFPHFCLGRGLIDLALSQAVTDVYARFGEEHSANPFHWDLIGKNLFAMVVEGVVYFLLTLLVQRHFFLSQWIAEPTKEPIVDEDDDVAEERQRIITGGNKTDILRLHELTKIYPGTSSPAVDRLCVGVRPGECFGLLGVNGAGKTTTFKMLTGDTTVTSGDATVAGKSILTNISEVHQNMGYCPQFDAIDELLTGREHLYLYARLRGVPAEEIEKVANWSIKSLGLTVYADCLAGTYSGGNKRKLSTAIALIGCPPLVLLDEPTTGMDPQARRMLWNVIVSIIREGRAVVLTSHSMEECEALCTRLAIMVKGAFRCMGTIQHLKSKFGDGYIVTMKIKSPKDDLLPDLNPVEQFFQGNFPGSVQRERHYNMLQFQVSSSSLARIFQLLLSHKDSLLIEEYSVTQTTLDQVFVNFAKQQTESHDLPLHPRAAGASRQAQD", "log2 fold change": "0.174 (inactive)"},
      {"target": "AP4S1 (UniProt Q9Y587)", "sequence (Q9Y587 whole entry, looked up)": "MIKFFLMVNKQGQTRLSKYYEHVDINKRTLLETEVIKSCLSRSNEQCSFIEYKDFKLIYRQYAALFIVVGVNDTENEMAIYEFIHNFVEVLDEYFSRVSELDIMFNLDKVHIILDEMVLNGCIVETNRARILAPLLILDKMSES", "log2 fold change": "-0.077 (inactive)"}
    ]},
    {"compound": "CC1=C(SC2=C1C(=N[C@H](C3=NN=C(N32)C)CC(=O)N)C4=CC=C(C=C4)Cl)C", "test": "log2 fold change, soluble protein after heating vs DMSO (PISA); higher = thermal stabilisation; K562 cells, 10 uM, 30 min; active = over 0.2 and 3.5 SD of the protein, either way, in both replicates (recomputed)", "how_it_was_run": "as §1", "values": [
      {"target": "ADD1 isoform 4 (UniProt P35611)", "log2 fold change": "0.04 (inactive)"},
      {"target": "AGAP3 isoform 4 (UniProt Q96P47)", "log2 fold change": "-0.023 (inactive)"},
      {"target": "AASDH (UniProt Q4L235)", "log2 fold change": "0.054 (inactive)"},
      {"target": "AUNIP isoform 2 (UniProt Q9H7T9)", "log2 fold change": "0.031 (inactive)"},
      {"target": "AARSD1 (UniProt Q9BTE6)", "log2 fold change": "-0.267 (inactive)"},
      {"target": "AUP1 (UniProt Q9Y679)", "log2 fold change": "0.053 (inactive)"},
      {"target": "BCCIP isoform 2 (UniProt Q9P287)", "log2 fold change": "0.002 (inactive)"},
      {"target": "BDH2 (UniProt Q9BUT1)", "log2 fold change": "0.087 (inactive)"},
      {"target": "ADD3 isoform 2 (UniProt Q9UEY8)", "log2 fold change": "-0.075 (inactive)"},
      {"target": "BAD (UniProt Q92934)", "log2 fold change": "-0.042 (inactive)"},
      {"target": "ACVR1 (UniProt Q04771)", "log2 fold change": "0.061 (inactive)"},
      {"target": "AKNA (UniProt Q7Z591)", "log2 fold change": "0.071 (inactive)"},
      {"target": "ATP5IF1 (UniProt Q9UII2)", "log2 fold change": "-0.087 (inactive)"},
      {"target": "ALDH1B1 (UniProt P30837)", "log2 fold change": "0.064 (inactive)"},
      {"target": "ATG9A (UniProt Q7Z3C6)", "log2 fold change": "0.014 (inactive)"},
      {"target": "APAF1 (UniProt O14727)", "log2 fold change": "0.031 (inactive)"},
      {"target": "AFDN isoform 1 (UniProt P55196)", "log2 fold change": "-0.119 (inactive)"},
      {"target": "BAIAP2 isoform 4 (UniProt Q9UQB8)", "log2 fold change": "0.029 (inactive)"},
      {"target": "ABCA4 (UniProt P78363)", "log2 fold change": "0.297 (inactive)"},
      {"target": "AP4S1 (UniProt Q9Y587)", "log2 fold change": "0.133 (inactive)"}
    ]}
  ]
}
